In PubChem BioAssay AID1159580 (chemical genetic matrix, 2015):
Among all 5,500 compounds or so, about 2,000 (36%) were called active. Inconclusive results (about 18%) are left out. No stated cut-off is given here; in the data, active means normalized growth mostly below about 0.91 (no sharp cut-off); inconclusive means no clear call, values can overlap the other calls; inactive means mostly above about 0.92. The list shows a part of the results.

Experiment: chemical genetic growth profiling, strain panel (AID 1159580);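 further: tested at 20 µM; growth read once vehicle control cultures reached saturation at 30 °C; 1 = growth at the plate median or of vehicle wells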
Conditions: growth OD

Measured: normalized growth

C=CCc1ccc(O)c(OC)c1
inactive: S. cerevisiae deletion strains, locus YJL187C, strain SWE1, stronger effect = lower value 0.999 | S. cerevisiae deletion strains, locus YJR043C, strain POL32, stronger effect = lower value 0.913 | S. cerevisiae deletion strains, locus YJR066W, strain TOR1, stronger effect = lower value 0.973 | S. cerevisiae deletion strains, locus YJR075W, strain HOC1, stronger effect = lower value 0.885 | S. cerevisiae deletion strains, locus YKL009W, strain mrt4, stronger effect = lower value 0.998 | S. cerevisiae deletion strains, locus YKL160W, strain elf1, stronger effect = lower value 1.02 | S. cerevisiae deletion strains, locus YKR026C, strain gcn3, stronger effect = lower value 0.989 | S. cerevisiae deletion strains, locus YKR091W, strain srl3, stronger effect = lower value 0.992 | S. cerevisiae deletion strains, locus YLL001W, strain dnm1, stronger effect = lower value 1.02 | S. cerevisiae deletion strains, locus YLL026W, stronger effect = lower value 0.989 | S. cerevisiae deletion strains, locus YLL041C, strain sdh2, stronger effect = lower value 0.989 | S. cerevisiae deletion strains, locus YLR027C, strain aat2, stronger effect = lower value 0.99 | S. cerevisiae deletion strains, locus YLR058C, strain SHM2, stronger effect = lower value 0.949 | S. cerevisiae deletion strains, locus YLR102C, strain apc9, stronger effect = lower value 0.95 | S. cerevisiae deletion strains, locus YLR113W, strain HOG1, stronger effect = lower value 0.962 | S. cerevisiae deletion strains, locus YLR221C, strain rsa3, stronger effect = lower value 1.01 | S. cerevisiae deletion strains, locus YLR258W, strain gsy2, stronger effect = lower value 1.01 | S. cerevisiae deletion strains, locus YLR262C, strain YPT6 (second series), stronger effect = lower value 0.998 | S. cerevisiae deletion strains, locus YLR262C, strain YPT6, stronger effect = lower value 0.674 | S. cerevisiae deletion strains, locus YLR268W, strain sec22, stronger effect = lower value 1.01 | S. cerevisiae deletion strains, locus YLR320W, strain mms22, stronger effect = lower value 0.996 | S. cerevisiae deletion strains, locus YLR342W, strain FKS1 (second series), stronger effect = lower value 0.888 | S. cerevisiae deletion strains, locus YLR342W, strain FKS1, stronger effect = lower value 0.999 | S. cerevisiae deletion strains, locus YLR357W, strain rsc2, stronger effect = lower value 0.992 | S. cerevisiae deletion strains, locus YLR370C, strain arc18, stronger effect = lower value 0.997 | S. cerevisiae deletion strains, locus YLR384C, strain iki3, stronger effect = lower value 0.991 | S. cerevisiae deletion strains, locus YML032C, strain rad52, stronger effect = lower value 0.93 | S. cerevisiae deletion strains, locus YML120C, strain ndi1, stronger effect = lower value 1.03 | S. cerevisiae deletion strains, locus YMR058W, strain fet3, stronger effect = lower value 1 | S. cerevisiae deletion strains, locus YMR078C, strain ctf18, stronger effect = lower value 0.917 | S. cerevisiae deletion strains, locus YMR125W, strain sto1, stronger effect = lower value 0.965 | S. cerevisiae deletion strains, locus YMR129W, stronger effect = lower value 0.984 | S. cerevisiae deletion strains, locus YMR205C, strain PFK2, stronger effect = lower value 0.995 | S. cerevisiae deletion strains, locus YMR223W, strain ubp8, stronger effect = lower value 0.936 | S. cerevisiae deletion strains, locus YMR231W, strain pep5, stronger effect = lower value 0.983 | S. cerevisiae deletion strains, locus YMR307W, strain GAS1, stronger effect = lower value 1 | S. cerevisiae deletion strains, locus YNL067W, strain RPL9B, stronger effect = lower value 0.97 | S. cerevisiae deletion strains, locus YNL071W, strain lat1, stronger effect = lower value 0.959 | S. cerevisiae deletion strains, locus YNL153C, strain GIM3, stronger effect = lower value 0.991 | S. cerevisiae deletion strains, locus YNL183C, strain NPR1, stronger effect = lower value 0.928 | S. cerevisiae deletion strains, locus YNL209W, strain ssb2, stronger effect = lower value 0.999 | S. cerevisiae deletion strains, locus YNL233W, strain BNI4, stronger effect = lower value 0.901 | S. cerevisiae deletion strains, locus YNL248C, strain rpa49, stronger effect = lower value 1 | S. cerevisiae deletion strains, locus YNL250W, strain rad50, stronger effect = lower value 0.924 | S. cerevisiae deletion strains, locus YNL271C, strain bni1, stronger effect = lower value 0.931 | S. cerevisiae deletion strains, locus YNL298W, strain CLA4, stronger effect = lower value 0.995 | S. cerevisiae deletion strains, locus YNL307C, strain MCK1, stronger effect = lower value 0.932 | S. cerevisiae deletion strains, locus YNL322C, strain KRE1 (second series), stronger effect = lower value 0.993 | S. cerevisiae deletion strains, locus YNR049C, strain mso1, stronger effect = lower value 0.988 | S. cerevisiae deletion strains, locus YNR052C, strain pop2, stronger effect = lower value 1.01 | S. cerevisiae deletion strains, locus YOL012C, strain htz1 0.778 | S. cerevisiae deletion strains, locus YOL147C, strain pex11, stronger effect = lower value 0.939 | S. cerevisiae deletion strains, locus YOR001W, strain rrp6, stronger effect = lower value 1.01 | S. cerevisiae deletion strains, locus YOR061W, strain CKA2, stronger effect = lower value 0.948 | S. cerevisiae deletion strains, locus YOR069W, strain VPS5, stronger effect = lower value 0.948 | S. cerevisiae deletion strains, locus YOR070C, strain gyp1, stronger effect = lower value 0.996 | S. cerevisiae deletion strains, locus YOR080W, strain dia2, stronger effect = lower value 0.989 | S. cerevisiae deletion strains, locus YOR083W, strain WHI5, stronger effect = lower value 1.04 | S. cerevisiae deletion strains, locus YOR106W, strain vam3, stronger effect = lower value 1.04 | S. cerevisiae deletion strains, locus YOR136W, strain idh2, stronger effect = lower value 0.992 | S. cerevisiae deletion strains, locus YOR144C, strain elg1, stronger effect = lower value 0.937 | S. cerevisiae deletion strains, locus YOR184W, strain ser1, stronger effect = lower value 0.973 | S. cerevisiae deletion strains, locus YOR231W, strain MKK1, stronger effect = lower value 0.982 | S. cerevisiae deletion strains, locus YOR265W, strain rbl2, stronger effect = lower value 0.999 | S. cerevisiae deletion strains, locus YOR270C, strain vph1, stronger effect = lower value 0.964 | S. cerevisiae deletion strains, locus YOR290C, strain snf2, stronger effect = lower value 0.986 | S. cerevisiae deletion strains, locus YOR316C, strain cot1, stronger effect = lower value 0.939 | S. cerevisiae deletion strains, locus YPL051W, strain arl3, stronger effect = lower value 1.02 | S. cerevisiae deletion strains, locus YPL078C, strain atp4, stronger effect = lower value 1.01 | S. cerevisiae deletion strains, locus YPL106C, strain sse1, stronger effect = lower value 0.948 | S. cerevisiae deletion strains, locus YPL240C, strain hsp82, stronger effect = lower value 0.993 | S. cerevisiae deletion strains, locus YPL256C, strain CLN2, stronger effect = lower value 0.973 | S. cerevisiae deletion strains, locus YPR163C, strain tif3, stronger effect = lower value 0.969 | S. cerevisiae deletion strains, locus YPR167C, strain met16, stronger effect = lower value 0.947 | S. cerevisiae deletion strains, strain wtn01, stronger effect = lower value 0.988 | S. cerevisiae strains, strain wild type, stronger effect = lower value 0.95
active: S. cerevisiae deletion strains, locus YKL068W, stronger effect = lower value 0.923 | S. cerevisiae deletion strains, locus YKL085W, strain MDH1 (second series), stronger effect = lower value 0.894 | S. cerevisiae deletion strains, locus YKL085W, strain MDH1, stronger effect = lower value 0.894 | S. cerevisiae deletion strains, locus YKR001C, strain vps1, stronger effect = lower value 0.813 | S. cerevisiae deletion strains, locus YLR039C, strain RIC1, stronger effect = lower value 0.605 | S. cerevisiae deletion strains, locus YLR330W, strain CHS5, stronger effect = lower value 0.885 | S. cerevisiae deletion strains, locus YLR371W, strain rom2, stronger effect = lower value 0.692 | S. cerevisiae deletion strains, locus YLR418C, strain cdc73, stronger effect = lower value 0.799 | S. cerevisiae deletion strains, locus YML016C, strain PPZ1, stronger effect = lower value 0.91 | S. cerevisiae deletion strains, locus YML124C, strain tub3, stronger effect = lower value 0.917 | S. cerevisiae deletion strains, locus YPR119W, strain clb2, stronger effect = lower value 0.916 | S. cerevisiae deletion strains, locus YPR141C, strain kar3, stronger effect = lower value 0.879
